Data on nine molecules can be found in PubChem BioAssay (NCATS).

One assay deals with MCC-13. The experiment in a line: qHTS assay to identify novel small-molecules to repurpose for Merkel cell carcinoma treatment (AID 1296009). Note: nearly all actives have a fitted effect of over 60% in size. Note: potency is the fitted concentration of half-maximal effect. Conditions: MCC and control cell lines, CellTiter-Glo viability, 72 h; series mostly up to 46 µM. The gist of the method:
(§1)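 After compound transfer in DMSO, plates were kept 72 hr at 37 degree celsius. Luminescent ATP signal from CellTiter-Glo served as viability measure, normalized against DMSO and no-cell controls.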

Another assay deals with MCC-26. Described as above. Conditions: MCC and control cell lines, CellTiter-Glo viability, 72 h; series mostly up to 46 µM. The gist of the method:
as §1

For the next assay, the system named is MKL-1. Described as above. Conditions: MCC and control cell lines, CellTiter-Glo viability, 72 h; series mostly up to 46 µM. The gist of the method:
as §1
Background: ATP-based viability assays read luminescence as a measure of living cells.

The test system of a further assay is MKL-2. The description is as above. Conditions: MCC and control cell lines, CellTiter-Glo viability, 72 h; series mostly up to 46 µM. The gist of the method:
as §1

A further assay deals with NIH3T3. The description is as above. Conditions: MCC and control cell lines, CellTiter-Glo viability, 72 h; at 44.8 µM (top of the series) unless noted. The gist of the method: as §1
The next assay relates to UISO. Described as above. Conditions: MCC and control cell lines, CellTiter-Glo viability, 72 h; series mostly up to 46 µM. The gist of the method:
as §1

Another assay concerns WaGa. Described as above. Conditions: MCC and control cell lines, CellTiter-Glo viability, 72 h; series mostly up to 46 µM. The gist of the method:
as §1

For a further assay, the system named is C33A. Description: Primary qHTS to identify gynecologic anti-cancer compounds using libraries of approved drugs and bioactive compounds (AID 1345084). Note: nearly all actives have a fitted effect of over 55% in size. Conditions: Gynecologic cancer cell panel viability, ATPlite luminescence, 48 h; series mostly up to 57.5 µM. The gist of the method: (§2)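 Cell viability after 48 h drug treatment, ATPlite luminescence readout; five doses.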
In general terms: qHTS replaces the single test concentration by a dilution series.

A further assay deals with CAOV3. The assay is described as above. Conditions: Gynecologic cancer cell panel viability, ATPlite luminescence, 48 h; series mostly up to 57.5 µM. The gist of the method:
as §2

The subject of the next assay is CASKI. The description is as above. Conditions: Gynecologic cancer cell panel viability, ATPlite luminescence, 48 h; series mostly up to 57.5 µM. The gist of the method: as §2
A further assay deals with Es-2. The description is as above. Conditions: Gynecologic cancer cell panel viability, ATPlite luminescence, 48 h; series mostly up to 57.5 µM. The gist of the method:
as §2

Another assay deals with HeLa. The assay is described as above. Conditions: Gynecologic cancer cell panel viability, ATPlite luminescence, 48 h; series mostly up to 57.5 µM. The gist of the method:
as §2

The subject of assay [1] is Hek293T. Described as above. Conditions: Gynecologic cancer cell panel viability, ATPlite luminescence, 48 h, control line for the selectivity index; series mostly up to 57.5 µM. The gist of the method:
as §2

The next assay deals with JEG-3. The description is as above. Conditions: Gynecologic cancer cell panel viability, ATPlite luminescence, 48 h; series mostly up to 57.5 µM. The gist of the method:
as §2

A further assay relates to OV90. Described as above. Conditions: Gynecologic cancer cell panel viability, ATPlite luminescence, 48 h; series mostly up to 57.5 µM. The gist of the method: as §2
The next assay has as its system PA-1. The description is as above. Conditions: Gynecologic cancer cell panel viability, ATPlite luminescence, 48 h; series mostly up to 57.5 µM. The gist of the method:
as §2

For the next assay, the system named is SKOV3. Described as above. Conditions: Gynecologic cancer cell panel viability, ATPlite luminescence, 48 h; series mostly up to 57.5 µM. The gist of the method: as §2
A further assay relates to Tov-21-G. The assay is described as above. Conditions: Gynecologic cancer cell panel viability, ATPlite luminescence, 48 h; series mostly up to 57.5 µM. The gist of the method: as §2
For a further assay, the system named is Tov112D. Described as above. Conditions: Gynecologic cancer cell panel viability, ATPlite luminescence, 48 h; series mostly up to 57.5 µM. The gist of the method:
as §2

Assay [2] concerns HEK293T. Description: qHTS assay to identify novel small-molecules to repurpose for Merkel cell carcinoma treatment (AID 1296009). Note: nearly all actives have a fitted effect of over 60% in size. Note: potency is the fitted concentration of half-maximal effect. Conditions: MCC and control cell lines, CellTiter-Glo viability, 72 h; at 44.8 µM (top of the series) unless noted. The gist of the method: as §1

Inconclusive results are not listed. Activity calls are given as the source filed them. Calls come from the whole dose curve; as a rule, active = well fitted curve in the direction sought with a large enough effect; inconclusive = small, poorly fitted or top-dose-only effect, or another doubt; inactive = no such curve, though single readings can be large; an effect the other way counts as inactive or inconclusive.

Consider `O=C(O)c1cn(C2CC2)c2cc(Cl)c(F)cc2c1=O`, for which the Potency result with MCC-13, with MCC-26, with MKL-1, in the assay with MKL-2, in the assay on UISO and in the assay with WaGa was “inactive” throughout. The Potency entry with C33A, with CAOV3, with CASKI, in the assay on Es-2, with HeLa and in the assay on Hek293T [1] was “inactive” each time. For the same molecule, the Potency entry in the assay on JEG-3, with OV90, in the assay on PA-1, in the assay with SKOV3, in the assay on Tov-21-G and with Tov112D was “inactive” each time. Further, the result with NIH3T3 was inactive.

`O=C(CCCl)NCc1ccccc1`: the Potency result in the assay with MCC-13, in the assay with MCC-26, with MKL-1, in the assay with MKL-2, in the assay on UISO and with WaGa was “inactive” each time. In addition, the Potency entry in the assay on C33A, with CAOV3, in the assay with CASKI, in the assay with Es-2, with HeLa and in the assay on Hek293T [1] was “inactive” throughout. The Potency entry in the assay with JEG-3, with OV90, with PA-1, with SKOV3, with Tov-21-G and in the assay on Tov112D was “inactive” in each case. In addition, the result in the assay with NIH3T3 was inactive.

With `CN1C(=O)CC(C)(c2ccccc2)C1=O` (stereo not drawn), the Potency entry in the assay on MCC-13, in the assay on MCC-26, in the assay on MKL-1, in the assay on MKL-2, with UISO and in the assay with WaGa was “inactive” throughout. The Potency entry with C33A, in the assay on CAOV3, with CASKI, with Es-2, in the assay with HeLa and in the assay on Hek293T [1] was “inactive” throughout. Also, the Potency entry in the assay with JEG-3, with OV90, in the assay with PA-1, in the assay with SKOV3, in the assay with Tov-21-G and in the assay on Tov112D was “inactive” throughout. In addition, the molecule was called inactive with NIH3T3.

Consider `COc1cc(C(=O)OC(COCCC(C)C)CN2CCOCC2)cc(OC)c1OC` (stereo not drawn), for which, in the assay on HEK293T [2], the outcome was inactive. In addition, the Potency result with MCC-13, with MCC-26, in the assay with MKL-1, in the assay on MKL-2, in the assay with UISO and in the assay on WaGa was “inactive” in each case. For the same molecule, the Potency result with C33A, in the assay with CASKI, in the assay on Es-2, in the assay on HeLa, in the assay on Hek293T [1] and in the assay on JEG-3 was “inactive” each time. Further, the Potency entry with OV90, in the assay with PA-1, in the assay on SKOV3, in the assay with Tov-21-G and in the assay on Tov112D was “inactive” throughout.

On to `CCOC(=O)c1ccc(O)c(O)c1`, for which, in the assay on HEK293T [2], the molecule was called inactive. In addition, the Potency result in the assay with MCC-26, with C33A, in the assay with CAOV3, in the assay on CASKI, with Es-2 and in the assay on HeLa was “inactive” in each case. Further, the Potency entry with Hek293T [1], in the assay on JEG-3, in the assay on OV90, with Tov-21-G and in the assay with Tov112D was “inactive” in each case. Also, the Potency with MKL-1 was 5.96 µM (active).

Turning to `CCCc1ncc(C(=O)O)s1`, the Potency result in the assay on MCC-13, with MCC-26, with MKL-1, in the assay with MKL-2, with UISO and in the assay on WaGa was “inactive” throughout. For the same molecule, the Potency result in the assay with C33A, in the assay on CAOV3, with CASKI, in the assay with Es-2, in the assay with HeLa and in the assay on Hek293T [1] was “inactive” throughout. Also, the Potency entry in the assay on JEG-3, with OV90, in the assay with PA-1, in the assay on SKOV3, in the assay with Tov-21-G and with Tov112D was “inactive” throughout. Further, the outcome with NIH3T3 was inactive.

For `COC(=O)c1cc(S(N)(=O)=O)ccc1OC`, the Potency result in the assay on MCC-13, with MCC-26, with MKL-1, with MKL-2, with UISO and in the assay with WaGa was “inactive” in each case. The Potency result with C33A, in the assay on CAOV3, in the assay on CASKI, with Es-2, in the assay on HeLa and with Hek293T [1] was “inactive” in each case. The Potency entry in the assay with JEG-3, in the assay on OV90, with PA-1, in the assay with SKOV3, in the assay with Tov-21-G and with Tov112D was “inactive” throughout. In addition, in the assay with NIH3T3, the call was inactive.

Regarding `CCOC(=O)CN1CCCC1=O`, the Potency entry with MCC-13, in the assay with MCC-26, with MKL-1, in the assay on MKL-2, in the assay with UISO and in the assay on WaGa was “inactive” in each case. The Potency result in the assay on C33A, with CAOV3, in the assay with CASKI, in the assay on Es-2, in the assay with HeLa and in the assay on Hek293T [1] was “inactive” throughout. In addition, the Potency entry with JEG-3, with OV90, in the assay with PA-1, with SKOV3, with Tov-21-G and with Tov112D was “inactive” in each case. The molecule was called inactive with NIH3T3.

Turning to `CN1CCC(=C2c3ccccc3CCc3cccnc32)CC1`, the Potency result with MCC-13, in the assay on MCC-26, in the assay with MKL-1, in the assay with MKL-2, in the assay on UISO and in the assay with WaGa was “inactive” in each case. For the same molecule, the Potency entry in the assay with C33A, in the assay on CAOV3, with CASKI, with Es-2, with HeLa and in the assay on Hek293T [1] was “inactive” throughout. Besides, the Potency result in the assay with JEG-3, in the assay on OV90, in the assay with PA-1, with SKOV3 and in the assay on Tov112D was “inactive” in each case. The outcome in the assay with NIH3T3 was inactive.
